JMJD2A Tudor inh = inhibitors of human JMJD2A Tudor domain | AlphaScreen JMJD2A-Tudor / H3K4me3 peptide binding | 390,000 tested, 4.4% active | O75164 | Potency, µM (titrated, usually from 114 µM), inactives show at the highest dose activity change, negative = inhibition, usual class: inhibitors; also: % is scaled to controls: 0 for no effect and ±100 for the full control effect; nearly all actives have a fitted effect of over 50% in size
Target sequence (O75164 whole entry, looked up, the tested form may be a part): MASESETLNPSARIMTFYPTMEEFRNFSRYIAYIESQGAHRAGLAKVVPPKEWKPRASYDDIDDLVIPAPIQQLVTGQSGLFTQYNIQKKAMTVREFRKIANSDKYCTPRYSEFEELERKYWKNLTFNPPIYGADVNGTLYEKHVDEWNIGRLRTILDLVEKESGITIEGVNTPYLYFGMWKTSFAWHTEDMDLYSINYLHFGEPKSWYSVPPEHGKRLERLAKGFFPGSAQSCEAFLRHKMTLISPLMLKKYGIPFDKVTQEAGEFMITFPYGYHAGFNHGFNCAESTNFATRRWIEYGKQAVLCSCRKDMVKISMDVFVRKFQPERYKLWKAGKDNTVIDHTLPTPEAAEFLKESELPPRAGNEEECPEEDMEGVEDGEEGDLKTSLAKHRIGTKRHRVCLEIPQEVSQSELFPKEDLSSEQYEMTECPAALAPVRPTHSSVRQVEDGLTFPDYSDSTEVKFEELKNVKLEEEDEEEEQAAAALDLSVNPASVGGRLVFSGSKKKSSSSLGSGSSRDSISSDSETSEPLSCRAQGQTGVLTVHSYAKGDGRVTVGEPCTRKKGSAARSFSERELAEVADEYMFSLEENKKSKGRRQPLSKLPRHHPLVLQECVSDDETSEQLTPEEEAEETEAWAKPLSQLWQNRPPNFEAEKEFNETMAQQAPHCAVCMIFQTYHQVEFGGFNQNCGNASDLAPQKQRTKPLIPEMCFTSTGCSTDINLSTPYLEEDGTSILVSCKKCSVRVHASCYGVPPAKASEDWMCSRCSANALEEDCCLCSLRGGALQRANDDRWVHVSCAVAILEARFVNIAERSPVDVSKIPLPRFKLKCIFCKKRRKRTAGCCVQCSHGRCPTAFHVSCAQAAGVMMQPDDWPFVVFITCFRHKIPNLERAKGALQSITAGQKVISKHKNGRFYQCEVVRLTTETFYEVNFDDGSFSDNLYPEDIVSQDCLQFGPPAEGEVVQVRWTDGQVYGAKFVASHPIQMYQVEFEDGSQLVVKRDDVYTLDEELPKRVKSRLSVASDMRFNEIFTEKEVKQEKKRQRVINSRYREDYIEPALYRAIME
BAZ2B block = inhibitors of human BAZ2B bromodomain; AlphaScreen BAZ2B-H3K14Ac peptide displacement; AID 504333; Q9UIF8; 360,000 tested, 4.4% active; Potency, µM (highest dose often 114 µM), for inactives: top-dose activity change, negative = inhibition, usual class: inhibitors; also: % is scaled to controls: 0 for no effect and ±100 for the full control effect; nearly all actives have a fitted effect of over 60% in size
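BAZ2B 50 nM plus b-H3(5-23)K14Ac 50 nM, PBS pH 7.4/0.01% Tween-20, 30 min RT; compound added (max 110 uM), 30 min RT; streptavidin donor/Ni-chelate acceptor beads 10 ug/mL final, 20 min dark; AlphaScreen read.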
G9a block = blocks human histone lysine methyltransferase G9a. 350,000 tested, 8.8% active. G9a H3K9 monomethylation, AlphaScreen, 2 h. Q96KQ7. Potency, µM (titrated, usually from 102 µM), without a hit: at the top dose activity, negative = inhibition, actives largely listed as inhibitors; also: % is scaled to controls: 0 for no effect and ±100 for the full control effect; nearly all actives have a fitted effect of over 75% in size
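Signal arises when biotinylated H3K9 peptide, once monomethylated, bridges streptavidin donor and antibody-captured acceptor beads. Enzyme at 20 nM was preincubated 15 min with test compounds; peptide 500 nM and SAM 20 uM then reacted for 2 h.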
ALOX12 inh = blocks human arachidonate 12S-lipoxygenase; Potency, µM (series often up to 108 µM), inactives show at the highest dose activity change, negative = inhibition, actives largely listed as inhibitors; P18054; 580,000 tested, 1.1% active; purified 12hLO, xylenol orange hydroperoxide absorbance; AID 1671190; also: % is scaled to controls: 0 for no effect and ±100 for the full control effect
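Purified human 12hLO at 150 nM in 25 mM Hepes, 0.01% Triton X-100, pH 7.0, preincubated 15 min at room temperature with compound. Reaction started with 40 uM arachidonic acid, 30 min at room temperature. Hydroperoxide measured by Fe-xylenol orange, 573/405 nm absorbance ratio.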
Sfp PPTase inh = blocks B. subtilis Sfp PPTase activity | Q9F4F7 | Biochemical Sfp PPTase activity, qHTS | Potency, µM, inactives show largest response in the series, negative = inhibition, usual class: inhibitors | 310,000 tested, 3.5% active | AID 1490;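 also: the enzyme is Sfp with the accession as filed and its product quenches rhodamine fluorescence; 0% = enzyme reaction without inhibitor and -100% = no enzyme wells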
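Sfp 15 nM + cpd, 15 min RT; start w/ rhodamine-CoA 5 uM, BHQ-2-YbbR 12.5 uM (final); 50 mM Hepes pH 7.6, 10 mM MgCl2, 0.01% NP-40, 0.01% BSA; read 525/598 nm at 0 and 30 min.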
HP1b binding inh = inhibitors of HP1-beta chromodomain binding to methylated histone tails | AlphaScreen HP1-beta / biotin-H3K9me3 peptide binding | 390,000 tested, 0.56% active | Potency, µM (titrated, usually from 114 µM), inactives show at the top dose activity change, negative = inhibition, actives largely listed as inhibitors | P83916; also: nearly all actives have a fitted effect of over 70% in size
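HP1-beta protein (50 nM final) preincubated 30 min at room temperature with biotinylated H3(1-18)K9me3 peptide (50 nM) in PBS pH 7.4, 0.01% Tween-20, then compound added for 30 min. AlphaScreen streptavidin donor/nickel chelate acceptor beads (10 ug/mL final), 30 min dark, luminescence read.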
Active calls of the source: *; ? = inconclusive; . = no result shown; ! = repeats disagree; [ ] = dose if it differs, or a comment. An excerpt weighted towards active compounds, which were near 8.7% of everything screened. Calls follow the shape of the dose curve; as a rule, active = well fitted curve in the direction sought with a large enough effect; inconclusive = small, poorly fitted or top-dose-only effect, or another doubt; inactive = no such curve, though single readings can be large; an effect the other way counts as inactive or inconclusive. Potency is read from the fitted curve at half-maximal effect.

SMILES	JMJD2A Tudor inh	BAZ2B block	G9a block	ALOX12 inh	Sfp PPTase inh	HP1b binding inh
CCc1ccc(-c2nc(CS(=O)CC(=O)NC3CCCCCC3)c(C)o2)cc1 (stereo not drawn)	-22%	-25%	.	-23%	50µM*	20%
Cc1ccc(C(c2sc3nc(-c4ccco4)nn3c2O)N2CCN(c3ccc(F)cc3)CC2)cc1 (stereo not drawn)	?	-20%	-11%[59 µM]	-21%	.	?
CC(C)CCNC(=O)c1cc(-c2ccco2)nc2ccccc12	-10%	-6%	31%[12.7 µM]	?	-4%	15%
c1ccc(Nc2nc(NCC3CCCO3)c3ccccc3n2)cc1 (stereo not drawn)	-25%	-39%	-38%	45µM*	?	33%
CCN(CC)CCNc1ncnc2c1sc1nc(N3CCOCC3)c3c(c12)CCCC3	?	-32%	35µM*	-15%	4%	-16%
COC(=O)c1ccc(Cl)cc1NC(=O)/C=C/c1ccc(C)o1	-5%	1%	?	?	25µM*	12%
CN1c2ccccc2C(C)(C)C12C=Nc1c(ccc3ccccc13)O2 (stereo not drawn)	?	50µM*	.	?	-94%	0%
CCc1ccccc1NC(=O)CCS(=O)(=O)c1ccc(C)cc1	-4%	12%	13%[2.33 µM]	55%	13%	27%
C=CCOc1c(Br)cc(/C=C2/C(=O)ON=C2C)cc1OC	20µM*	?	32µM*	16µM*	?	12%
FC(F)(F)c1cnc2c(c1)[nH]c(=S)n2-c1ccc(Cl)cc1	-10%	-1%	4%[0.501 µM]	4%	6%	54%
C[C@@H]1NC(=O)[C@H](CCCN=C(N)N)NC(=O)c2cc([N+](=O)[O-])cc(I)c2NCCC[C@@H](C(N)=O)NC1=O	-19%	-8%	56µM*	?	-5%	1%
O=C(c1ccc2c(c1)OCO2)N1CCN(c2cc(-c3ccc(F)cc3)[nH]n2)CC1	.	.	.	8%	.	.
CN(C)c1ccc(N=Cc2ccco2)cc1	28µM*	-108%	10µM*	.	45µM*	16µM*
O=C(CCNS(=O)(=O)c1ccccc1)OCC(=O)c1ccc[nH]1	-6%	7%	50µM*	-6%	.	20%
Cc1ccc(C(=O)NNC(=O)c2cccc(N(C)C)c2)cc1F	.	.	.	32%	.	.
Cc1ccc(-c2nnc(SCc3ccc(C#N)cc3)n2Cc2ccco2)cc1	79µM*	-35%	.	-14%	-6%	7%
O=C1CC(N(O)c2ccccc2)C(=O)N1c1ccc(Cl)c(Cl)c1 (stereo not drawn)	-13%	-13%	50µM*	?	11%	18%
O=C1NC(=S)CN1c1ccccc1	13µM*	-21%	11µM*	?	5.6µM*	?
NCc1cccc(-c2ccc(OC(F)(F)F)cc2)c1	.	.	.	1%[12.5 µM]	.	.
CCc1ccc2nc(-c3cccnc3)cc(C(=O)O)c2c1	.	.	.	-59%	.	.
COc1ccc(S(=O)(=O)NCC(c2ccc(N(C)C)cc2)N2CCc3ccccc32)cc1 (stereo not drawn)	22µM*	?	13µM*	-44%	.	?
CCCCn1nnnc1SCC(=O)Nc1sc2c(c1C#N)CCCC2	-12%	7%	?	?	11%	22%
O=C(Nc1ccc(Cl)c(Cl)c1)c1cccnc1	2%	-24%	-9%[0.501 µM]	?	12%	56%
CC(NC(=O)c1ccc(Br)o1)c1ccc(S(N)(=O)=O)cc1 (stereo not drawn)	.	.	.	3%	.	.
COc1ccc(N2CCN(S(=O)(=O)c3ccc(-c4ccno4)cc3OC)CC2)cc1	?	22µM*	10µM*	-26%	.	-6%
SMILES	JMJD2A Tudor inh	BAZ2B block	G9a block	ALOX12 inh	Sfp PPTase inh	HP1b binding inh
Cc1oc(-c2ccccc2)nc1CN1CCCC1c1nnc2ccccn12 (stereo not drawn)	.	.	.	18%	.	.
Cn1nnnc1SCC1=C(C(=O)O)N2C(=O)C(NC(=O)C3CC3c3ccccc3)C2SC1 (stereo not drawn)	?	71µM*	?	-34%	?	16%
C=CCN1CCN(C(=O)C2CCCN(Cc3ccncc3)CCC(=O)NCC2)CC1 (stereo not drawn)	.	.	.	71%	.	.
Cc1ccc(C2NC(=O)N(CC(=O)Nc3ccc(C(F)(F)F)cc3)C3=C2C(=O)OC3)cc1 (stereo not drawn)	.	.	.	10µM*	.	.
Cc1ccccc1OC(=O)/C=C/c1ccccc1	.	.	.	-27%	.	.
Cc1ccc(CNC(=O)c2ccc(N3CCc4ccccc43)c([N+](=O)[O-])c2)cc1	8.9µM*	10µM*	8.9µM*	15%	24%	32µM*
CCCCC(CC)C(=O)Nc1ccccc1F (stereo not drawn)	.	.	.	7%	.	.
COc1cc(CC(=O)Nc2ccc(N3CCOCC3)cc2)cc(OC)c1OC	6%[11.4 µM]	-12%	-37%	-12%	2%	13%
NCCCC[C@@H]1NC(=O)c2cc([N+](=O)[O-])cc(I)c2SC[C@@H](C(N)=O)NC(=O)[C@H](CCC(N)=O)NC1=O	?	?	8.9µM*	?	9%	27%
COC(=O)N1CCC2(CC1)C(=O)NCN2Cc1ccc(Cl)cc1	.	.	.	40%	.	.
COc1cccc(-c2nnc(SCc3ccc(C#N)cc3)n2Cc2ccco2)c1	?	-29%	35µM*	?	?	10%
CC(C)N(C(=O)[C@H]1C[C@H](CC(=O)NCc2ccco2)C(=O)N2CCc3c([nH]c4cc(-c5ccco5)ccc34)[C@]12C)C(C)C	56µM*	.	.	-12%	.	?
COc1ccc(C(=O)Nc2ccc(N3CCOCC3)cc2)cc1S(=O)(=O)NC1CCCC1	-25%	-29%	32µM*	-8%	6%	8%
Cc1ccccc1NC1=C(Cl)C(=O)N(C2CCCCC2)C1=O	-1%	-2%	36%[59 µM]	-24%	?	41%
CCn1nc(C)c(-c2cc(C(=O)N3CCC(CCOc4ccccc4)C3)no2)c1C (stereo not drawn)	.	.	.	-9%	.	.
Cc1oc(-c2cccs2)nc1C(=O)N1CCCCC1	.	.	.	7%	.	.
O=C(NC(=S)NC1CCCCCC1)c1cncc(Br)c1	?	-9%	-5%[59 µM]	32µM*	-3%	-8%
CC(=O)Nc1cc(-c2nc3ccc(C)cc3o2)ccc1Cl	.	.	.	-26%	.	.
COc1ccc(OCc2nnc(SCC(=O)N3CCCc4ccccc43)n2-c2ccc(C)cc2)cc1	-30%	-33%	?	-24%	0%	6%
CCOc1ccc(CNC(=S)N/N=C\c2ccc([N+](=O)[O-])cc2)cc1	-14%	-2%	?	?	56µM*	32%
Cn1c(Cn2c3ccccc3c3ccccc32)n[nH]c1=S	-10%	-4%	7.9µM*	-63%	12%	23%
CCn1cnnc1SCC(=O)Nc1sc2c(c1C#N)CCC(C)C2 (stereo not drawn)	.	.	.	70%	.	.
Cc1ccc(CNC(=S)Nc2ccccc2Cl)cc1	.	.	.	45µM*	.	.
